Assay results reported in the supplement of paper PMC4709259.
Structures can show the parent of a compound that is named as a salt. ± gives the standard deviation.

What follows are compounds tested on Jurkat (assay: mean cell size (FSC-A) relative to DMSO control (fraction of control); higher = larger cells). Details: 48 h.
Summary of the method: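 Jurkat cells at 600 cells/µl were incubated for 1 h and then treated for 48h with the Enzo Screen-Well FDA Approved Drug Library v2.0 at 25µM, with DMSO at 0.9% (v/v) final. Compounds that reduced counts below 20% of controls were retested in 10-fold dilutions down to 25nM. Cell count and mean cell size, taken as forward scatter area, were measured by flow cytometry relative to solvent-only controls. Each plate carried 6-12 controls, and values are means of 3 biological replicates.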

SMILES | mean cell size
COc1ccc(OC)c(C(O)CNC(=O)CN)c1 (stereo unspecified) [Midodrine·HCl] (concentration: 25 µM) | 0.942 ± 0.065
NC12CC3CC(CC(C3)C1)C2 [Amantadine·HCl] (concentration: 25 µM) | 1.01 ± 0.058
CCC1=C(C)CN(C(=O)NCCc2ccc(S(=O)(=O)NC(=O)N[C@H]3CC[C@H](C)CC3)cc2)C1=O [Glimepiride] (concentration: 25 µM) | 0.94 ± 0.02
O=C(O)c1cc(-c2ccc(F)cc2F)ccc1O [Diflunisal] (concentration: 25 µM) | 0.989 ± 0.061
Cc1cccc(C)c1OCC(C)N (stereo unspecified) [Mexiletine·HCl] (concentration: 25 µM) | 0.983 ± 0.012
O=C(O)c1cccnc1 [Niacin (Known As Vitamin B3, Nicotinic Acid And Vitamin Pp)] (concentration: 25 µM) | 0.945 ± 0.053
Nc1c2c(nc3ccccc13)CCCC2 [Tacrine·HCl] (concentration: 25 µM) | 0.9808 ± 0.0065
Nc1ccn([C@H]2CC[C@@H](CO)O2)c(=O)n1 [Zalcitabine (2',3'-Dideoxycytidine)] (concentration: 25 µM) | 1.31 ± 0.061
COC(=O)C1=C(C)NC(C)=C(C(=O)OCC(C)C)C1c1ccccc1[N+](=O)[O-] (stereo unspecified) [Nisoldipine] (concentration: 25 µM) | 1.09 ± 0.047
CCCCN1CCCCC1C(=O)Nc1c(C)cccc1C (stereo unspecified) [Bupivacaine·HCl] (concentration: 25 µM) | 0.982 ± 0.02
OC(c1cc(C(F)(F)F)nc2c(C(F)(F)F)cccc12)C1CCCCN1 (stereo unspecified) [Mefloquine·HCl] (concentration: 2.5 µM) | 0.9935 ± 0.0057
